The campaign covered roughly 420,000 compounds. About 64,000 (15%) were called active. Inconclusive results (about 27%) are left out. Calls follow the shape of the dose curve; as a rule, active = well fitted inhibition curve with a large enough effect; inconclusive = small, poorly fitted or top-dose-only effect; inactive = flat fitted curve, though single readings scatter. A selection follows.
test: qHTS for Inhibitors of human tyrosyl-DNA phosphodiesterase 1 (TDP1): qHTS in cells in absence of CPT; settings: DT40 Tdp1-/- hTDP1 cells, no CPT, ATP luminescence, 48 h; activity change, negative = growth inhibition: at 46.2 µM (top of the series); also: nearly all actives have a fitted effect of over 55% in size
Summary of the method: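 Luminescent ATP content (CellTiter-Glo) served as the growth readout. Knockout chicken DT40 cells expressing human TDP1 were exposed to compounds without camptothecin for a minimum 48 hr at 37 °C.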
% is scaled to controls: 0 for no effect and ±100 for the full control effect; potency is read from the fitted curve at half-maximal effect.

SMILES | activity change, negative = growth inhibition | Potency
CC1(C(=O)NS(=O)(=O)c2cccc(F)c2)CCN1C(=O)c1cccc2ccccc12 (stereo unspecified) | -0.531% (inactive) | 
C[C@@H]1CN(Cc2ccc3c(c2)CN(Cc2ccc(Oc4ncccn4)cc2)CCO3)C[C@H](C)O1 |  | inactive
CCOc1ccc(C(O)Cn2c(=N)n(CCN3CCCCC3)c3ccccc32)cc1 (stereo unspecified) |  | 23.1 µM (active)
CCOc1ccc(NC(=S)N2CCC(N(C)CC3CCCO3)CC2)cc1 (stereo unspecified) | 1.02% (inactive) | 
CC(C)Oc1ccc(NC(=O)c2cc3ccccc3o2)cc1 |  | inactive
CCOc1ccccc1NC(=O)C1=C(C)Nc2ncnn2C1c1ccc(NC(C)=O)cc1 (stereo unspecified) | -21% (inactive) | 
CCOC(=O)c1sc(NC(=O)CSc2nc(O)c(Cc3ccccc3)c(=O)[nH]2)nc1C | -10.8% (inactive) | 
COc1ccc(Cc2nnnn2CC(=O)O)cc1 | 8.47% (inactive) | 
Cc1ccc(Nc2nc(Cl)c(C=O)s2)cc1 |  | 23.1 µM (active)
C=CCN1C=C(C(=O)c2ccccc2)C(=O)CC1 | -0.111% (inactive) | 
CC(=O)Nc1ccc(S(=O)(=O)N2CCN(CCCOc3cc(C)ccc3C)CC2)cc1 |  | 18.4 µM (active)
COc1ccc(N2CCN(C(=O)C3CCN(C(=O)c4ccccc4Cl)CC3)CC2)cc1 | -22.1% (inactive) | 
Cc1c(C(=O)NCC2CC2)sc(=O)n1Cc1cccc(F)c1 | -6% (inactive) | 
COCCN1CCN(C(=O)c2sc3ncnc(NCC4CCCO4)c3c2C)CC1 (stereo unspecified) | -15.6% (inactive) | 
Cc1ccc(NC(=O)COC(=O)C2CC2)cc1S(=O)(=O)N1CCOCC1 | 0.794% (inactive) | 
Cc1cc(-c2cccs2)nc(-n2cccc2)n1 | -17.5% (inactive) | 
CCC(CC)C(=O)Nc1c2c(nn1-c1ccc(C)cc1)CS(=O)(=O)C2 | -10.3% (inactive) | 
COc1ccc(/C=C2\NC(=O)[C@@H]3Cc4ccccc4CN3C2=O)cc1 | -8.4% [at 9.04 µM] (inactive) | 
O=C(CNC(=O)c1ccco1)OCC(=O)c1ccccc1 | -5.78% (inactive) | 
CC(C)[C@H](CO)Nc1nc(Nc2cc(N)cc(Cl)c2)c2ncn(C(C)C)c2n1 |  | 2.99 µM (active)
Cc1ccc(NC(=O)Cn2cnc3c(OCc4ccccc4)ncnc32)cc1C | -17.5% (inactive) | 
O=C(CSc1nc2ccccc2[nH]1)N/N=C/C=C\c1ccccc1[N+](=O)[O-] |  | 20.6 µM (active)
COc1ccc(OC)c(-n2nnc(-c3nc(-c4cc(OC)c(OC)c(OC)c4)no3)c2C)c1 | -28.3% (inactive) | 
Cc1nnc(SCCCCSc2nnc(C)c(=O)[nH]2)[nH]c1=O | -4.3% (inactive) | 
CSc1sc(C)cc1C1C(C#N)=C(N)N(c2cccnc2)C2=C1C(=O)CCC2 (stereo unspecified) |  | 11.6 µM (active)
CCOC(=O)c1ccc(COC(=O)c2cc(=O)[nH]c3ccccc23)o1 | 5.73% (inactive) | 

SMILES | activity change, negative = growth inhibition | Potency
CN(CCc1cnn(C)c1)Cc1cn(C)nc1-c1ccccc1F | -2.86% (inactive) | 
COc1cccc(-c2cnc(C(O)c3ccccc3OC)[nH]2)c1 (stereo unspecified) | -18.7% (inactive) | 
CCOC(=O)n1c(SCC(=O)N(CC)CC)nc2ccccc21 | -16.7% (inactive) | 
CCCCOc1ccc(NC(=O)[C@@H]2CCCN2C(=O)C2CCN(S(=O)(=O)c3ccc(C)cc3)CC2)cc1 | -11.1% (inactive) | 
CCOC(=O)c1cnc(-c2ccccc2)nc1Oc1ccc(C)cc1 | -11.3% (inactive) | 
Cc1ccc(NS(=O)(=O)c2ccc(-c3coc(C)n3)cc2)c(C)c1 | -28.1% (inactive) | 
S=C(NCCC1=CCCCC1)Nc1ccccc1 |  | 23.1 µM (active)
CC(C)NC(=O)N1CC[C@@]2(CCCN(C(=O)c3cccc(F)c3)C2)C1 | -6.14% (inactive) | 
CNC(=O)NCCN1CCCC1=O | -19.7% (inactive) | 
N#C/C=C(/c1ccc(F)cc1)N1CCOCC1 | -5.74% (inactive) | 
Cc1ccc(C2=Nc3c(ccc4ccccc34)C(c3ccncc3)=NN2)cc1 |  | 11.6 µM (active)
CCOC(=O)c1cnc(Nc2nc3ccccc3o2)nc1CSC(=S)N1CCCCC1 |  | 0.0326 µM (active)
CCCN1CC=C2C(C#N)=C(N)C(C#N)(C#N)C(c3cc(OC)ccc3OC)C2C1 (stereo unspecified) | -27.2% (inactive) | 
Cc1ccc(CC2C(=O)N(c3ccc(F)cc3)C(=O)C2C)cc1 (stereo unspecified) | -5.78% (inactive) | 
CC(=O)Nc1ccc(S(=O)(=O)Nc2nccc(/C=C/c3ccccc3F)n2)cc1 | 1.13% (inactive) | 
CC(C)CCN1CCC(C)(NC(=O)c2ccccc2)C1=O (stereo unspecified) | -16.2% (inactive) | 
CNC(=O)NC(=O)C(OC(=O)c1cccc(S(=O)(=O)N2CCCCC2)c1)c1ccccc1 (stereo unspecified) | -15% (inactive) | 
CCOC(=O)c1cccc(NC(=O)c2cc(CN3CCCC3)on2)c1 | 0.305% (inactive) | 
COc1ccccc1-n1nnnc1S(=O)(=O)Cc1ccc(Cl)cc1 |  | 6.51 µM (active)
CCOc1ccc(N(CC(=O)NCCc2ccc(OC)cc2)S(C)(=O)=O)cc1 | -11.9% (inactive) | 
O=C1O/C(=C\c2ccc(O)cc2)C(O)=C1c1ccc(O)cc1 | -6.83% (inactive) | 
CC(=O)c1c(N)n(C)c(=O)n(C)c1=O | 0.345% (inactive) | 
COc1ccc(NC(=O)CSc2nc(NS(=O)(=O)c3ccc(C)cc3)cc(=O)[nH]2)cc1 | -23.2% (inactive) | 
Cc1cccc(CSc2nnc(Cn3c(=O)sc4ccccc43)n2C)c1 | -24.2% (inactive) | 
OCCC1CN(Cc2cccn2-c2nccs2)CCN1CCc1ccccc1 (stereo unspecified) | -21.4% (inactive) | 
COc1cc(-c2nnc(NC(=O)CS(=O)(=O)c3ccc(Cl)cc3)o2)cc(OC)c1OC | 4.37% (inactive) | 

SMILES | activity change, negative = growth inhibition | Potency
Fc1ccccc1CCNc1nnnn1-c1ccccc1 | -15.3% (inactive) | 
O=S(=O)(c1ccc(-c2ccno2)s1)N1CCCCC1 | -13% (inactive) | 
C[C@@H]1CN([C@H](C)CO)S(=O)(=O)c2ccc(C#C[C@@H](C)O)cc2O[C@@H]1CN(C)Cc1ccc(-c2ccccc2)cc1 |  | 6.51 µM (active)
CCC1(C)Cc2c(sc3[nH]c(=S)n(Cc4ccccc4)c(=O)c23)CO1 (stereo unspecified) |  | 18.4 µM (active)
CCCc1ccc(C(=O)COC(=O)CN2C(=O)NC3(CCCCC3C)C2=O)cc1 (stereo unspecified) | 13.5% (inactive) | 
Cc1ccc(S(=O)(=O)Nc2ccccc2CNc2c(C)n(C)n(-c3ccccc3)c2=O)cc1 | 1.18% (inactive) | 
COc1cc(N2C(=O)c3ccccc3C2=O)c(Cl)cc1C(=O)OCC(=O)N1CCOCC1 | 4.59% (inactive) | 
Cc1ccc(OCC(=O)Oc2ccccc2[N+](=O)[O-])cc1 | 0.798% (inactive) | 
CCCNc1c(N)c(=O)c1=O | -1.28% (inactive) | 
O=C(NCCc1ccccc1)c1cnc2sc(N3CCCC3)nn2c1=O |  | 20.6 µM (active)
Cc1ccc(CCNC(=O)c2ccc3c(c2)nc2n3CCC(C)C2)cc1 (stereo unspecified) | -23.5% (inactive) | 
CCOc1cccc(/C=N/NC(=S)NCCN2CCOCC2)c1O |  | 2.91 µM (active)
COc1ccc(Nc2ccc([N+](=O)[O-])cn2)cn1 | -0.0035% (inactive) | 
CCCNC(=O)C1(C)CCN1C(=O)Cc1ccc(-c2ccccc2)cc1 (stereo unspecified) |  | 9.2 µM (active)
COc1ccc(C2NC(=O)c3ccccc3N2)cc1 (stereo unspecified) | -29.5% (inactive) | 
COC(=O)/C=C\C(=O)Nc1cccc([N+](=O)[O-])c1 |  | 2.06 µM (active)
COc1cccc(COc2ccc(N(C)S(=O)(=O)c3ccccc3)cc2)c1 |  | 16.4 µM (active)
COc1ccc(CNC(=O)C2CCN(C(=O)c3ccccc3)CC2)cc1 |  | inactive
CCOc1ccc(S(=O)(=O)N2CCC(c3ccccc3)CC2)cc1C(=O)O | 9.36% (inactive) | 
C/C(=N/OC(=O)c1c(-c2c(F)cccc2Cl)noc1C)c1cnccn1 | 23.1% (inactive) | 
O=C(c1ccncc1)N1CCN(S(=O)(=O)c2cc(C(F)(F)F)cc(C(F)(F)F)c2)CC1 | -29.7% (inactive) | 
NS(=O)(=O)c1cccc(NC(=O)COC(=O)c2cc([N+](=O)[O-])ccc2N2CCCC2)c1 | -4.81% (inactive) | 
CC1(C)Cc2nc3sc4c(SCC(=O)NC(c5ccccc5)c5ccccc5)ncnc4c3cc2CO1 |  | 8.2 µM (active)
CCOc1ccc(C(=O)N(Cc2ccc(N(C)C)cc2)C2CCS(=O)(=O)C2)cc1 (stereo unspecified) | -14.1% (inactive) | 
COc1ccc(CCNC(=S)N2CCN(S(=O)(=O)c3ccc(F)cc3)CC2)cc1 | 3.3% (inactive) | 
Cc1ccc(NC(=O)CSc2nc(=O)n(CCN(C)C)c3c2CCCC3)c(C)c1 | 4.62% (inactive) | 

SMILES | activity change, negative = growth inhibition | Potency
Cn1c(N)c(C(=O)COC(=O)c2ccccc2NCc2ccco2)c(=O)n(C)c1=O | -17.3% (inactive) | 
Nc1nonc1-n1nnc(C(=O)N/N=C/c2ccc(Cl)cc2)c1-c1ccc2c(c1)OCO2 | -9.73% (inactive) | 
COc1ccc(S(=O)(=O)N2CCN(C(C)C(=O)Nc3ccc(C(C)C)cc3)CC2)cc1 (stereo unspecified) |  | 14.6 µM (active)
CC(=O)NC(=S)NNC(=O)c1ccc(Br)cc1 |  | 5.8 µM (active)
O=C(Nc1nnc(SCc2ccc(Cl)cc2Cl)s1)C1COc2ccccc2O1 (stereo unspecified) | -6.33% (inactive) | 
Cc1ccc(N(C(=O)Cc2cccs2)C2C=CS(=O)(=O)C2)cc1Cl (stereo unspecified) | -5.03% (inactive) | 
Cc1ccc(SCC(=O)Nc2ncc(C)s2)cc1 | -28.1% (inactive) | 
CCN(CC)c1ccc2c(Nc3ccccc3)c(C=O)c(=O)oc2c1 | -1.93% (inactive) | 
CC(=O)c1nn(-c2ccc(C)cc2)cc1C(=O)c1cccc(Br)c1 | -28.5% (inactive) | 
CC(C)c1ccc(NC(=O)COC(=O)c2ccc(CN3CCCC3=O)cc2)cc1 | 13.6% (inactive) | 
COc1cccc(/C=C/C(=O)OCC(=O)N2CCN(c3ccccc3)CC2)c1 | -8.54% (inactive) | 
COc1ccc(/C(O)=C2/C(=O)C(=O)N(CCCN(C)C)C2c2ccccc2)cc1OC (stereo unspecified) | -4.33% (inactive) | 
CC1=NNC(=O)C1CCC(=O)N/N=C\c1cccc(Cl)c1 (stereo unspecified) | 6.28% (inactive) | 
COc1cc(OC)c2ccc(=O)oc2c1C(CCN1CCN(c2ccccc2)CC1)c1ccc2c(c1)OCO2 (stereo unspecified) |  | 16.4 µM (active)
N#CCC(=O)NC1CCC(CC2CCC(NC(=O)CC#N)CC2)CC1 (stereo unspecified) | 4.54% (inactive) | 
CCOC(=O)Cc1csc(SCc2cc(=O)oc3cc(O)ccc23)n1 |  | 13 µM (active)
CC(C)(C)CN1C(=O)C(=O)NC[C@H]1Cc1cccc2ccccc12 | -19.5% (inactive) | 
C=CCn1c(Cn2nnc3ccccc32)nnc1SCC(=O)N/N=C/c1cc(Br)cc(OC)c1O | -12.7% (inactive) | 
Nc1[nH]c(C(=O)c2ccccc2)c(-c2ccc(Br)cc2)c1C(=O)NC1CC1 | -9.87% (inactive) | 
COc1ccc2[nH]c3c(c2c1)CCN1C(=O)C(CC(=O)NCCc2ccccn2)C[C@H](C(=O)N2CCOCC2)[C@@]31C (stereo partly specified) | -1.15% (inactive) | 
Cc1[nH]c2ccccc2c1/C=C(/C#N)C(=O)NC(C)C | -9.84% (inactive) | 
CC(=O)c1ccc(N2CCN(S(=O)(=O)c3c(C)[nH]c(=O)[nH]c3=O)CC2)cc1 | -2.01% (inactive) | 
Cc1cc(C)c2c(=O)[nH]c(SCC(=O)Nc3ccc(Br)cc3)nc2n1 | -37.2% (inactive) | 
